From PubChem BioAssay
Rows were chosen to be rich in hits. Some 27% of all compounds tested hit in one or more screens of this group.
Cav3 T inh = Cav3.2 calcium influx blockers – cell-based, Fluo-4 calcium fluorescence, FDSS, MLSMR library, primary screen | Voltage-dependent T-type calcium channel subunit alpha-1H (Homo sapiens), O95180 | Cav3.2-expressing cells; hits give low values | B-score at 10 µM | 4% of 100,000 active | AID 449739, 2010;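 active = single-dose well whose peak fluorescence ratio is a statistical outlier from its plate by either plate-standardised score or position-corrected B-score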
CYP2C19 act = human CYP2C19 activators, primary screen, biochemical, luminescence; recombinant CYP2C19, luciferin-H EGE luminescence; hits give high values; 0 = fully inhibited enzyme, 1 = untreated enzyme; Cytochrome P450 2C19 (Homo sapiens), P33261; AID 1025, 2008; 96,000 tested, under 10 active; activation factor at 5 µM;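 active = activation factor of at least 2 at 5 µM in the primary screen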
CYP2C9 inh = blockers of cytochrome P450 2C9 activity – biochemical, luminescence, ADME assay, primary screen | P11712 | CYP2C9 Supersomes, luciferin-H conversion | inhibition, % at 5 µM | 20% of 96,000 active;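 active = blocking of liver enzyme CYP2C9 beyond about 50% at 5 µM, limit read from the data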
CYP2C9 act = human CYP2C9 activators, primary screen, biochemical, luminescence; 1.4% of 96,000 active; AID 1024, 2008; recombinant CYP2C9, luciferin-H conversion; hits give high values; factor 1 = untreated enzyme, 0 = blocked; activation factor at 5 µM; Cytochrome P450 2C9 (Homo sapiens), P11712;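 active = activation factor of 2 or more for CYP2C9 at a 5 µM dose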
CYP2C19 inhib = blockers of cytochrome P450 2C19 activity – biochemical, luminescence, ADME assay, primary screen; 21% of 96,000 active; AID 778, 2007; CYP2C19 Supersomes, luciferin-H EGE luminescence, 30 min; inhibition, % at 5 µM;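 active = CYP2C19 inhibition above a set limit at 5 µM in the primary screen, cut at about 50% in these data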
Large screens that a line does not name were inactive.

COc1ccc(OC)c(CCNC(=O)CC2Oc3ccccc3NC2=O)c1 (stereo not given)	CYP2C19 inhib 50
Cn1nccc1C(=O)OCC(=O)Nc1nc(-c2ccccc2)cs1	Cav3 T inh -3.79
COC(=O)c1ccccc1NC(=O)COC(C)=O	none
COc1ccc(Br)cc1-c1noc(-c2ccccc2F)n1	none
Cc1cc2ccccc2c(=O)n1CC(=O)NCc1ccco1	CYP2C9 act 2.6, CYP2C19 inhib 54
O=C(C(Cc1ccccc1)n1cccc1)N1CCN(c2ccccc2)CC1 (stereo not given)	CYP2C19 inhib 95
CCCc1nc2oc3c(NCc4ccccn4)ncnc3c2c2c1COC(C)(C)C2	CYP2C9 inh 52
Cc1oc(-c2ccccc2F)nc1CN1CCC(C(=O)NCc2ccco2)CC1	none
O=C1C2C3C=CC(C3)C2C(=O)N1CNc1ccc(O)cc1 (stereo not given)	none
O=C(CN1CCN(CCC(=O)Nc2ccccc2F)CC1)Nc1ccc(Cl)cc1	none (no result: Cav3 T inh)
CC#CCN1C(=O)N[C@@H](c2ccccc2)C(C(=O)OC)=C1C	none (no result: CYP2C19 act, CYP2C9 inh, CYP2C9 act, CYP2C19 inhib)
CO/C([O-])=N/c1c[n+](-c2ccc(Cl)cc2)no1	none
O=C(NCC(=O)N(c1ccccc1)C(C(=O)NC1CCCC1)c1ccncc1)c1ccco1 (stereo not given)	none (no result: CYP2C19 act, CYP2C9 inh, CYP2C9 act, CYP2C19 inhib)
O=C(CSc1oc(-c2ccco2)nc1S(=O)(=O)c1ccc(Cl)cc1)NCC1CCCO1 (stereo not given)	CYP2C19 inhib 75.7
COC(=O)[C@@]1(Cc2ccc(OC)cc2)[C@H]2c3cc(C(=O)N4CCCC4)n(CCn4cc([N+](=O)[O-])nc4C)c3C[C@H]2CN1C(=O)c1ccccc1	none (no result: CYP2C19 act, CYP2C9 inh, CYP2C9 act, CYP2C19 inhib)
COc1cc(S(=O)(=O)Nc2ccccc2C)ccc1Cl	CYP2C9 act 2, CYP2C19 inhib 99.7
COCCCNc1oc(COc2ccc(Cl)cc2Cl)nc1C#N	Cav3 T inh -5.6, CYP2C9 inh 94, CYP2C19 inhib 99
CCC(=O)Nc1nonc1-c1nc2ccccc2n1Cc1ccccc1	none
COc1cccc2cc(C(=O)N3CCN(C45CC6CC(CC(C6)C4)C5)CC3)c(=O)oc12	CYP2C9 inh 56
CN1C(=O)CSC1=NCC12CC3CC(CC(C3)C1)C2	none
CCCCOC(=O)C1C2C=CC3(CN(CCc4ccccc4)C(=O)C13)O2 (stereo not given)	none (no result: CYP2C19 act, CYP2C9 inh, CYP2C9 act, CYP2C19 inhib)
COc1ccccc1C(=O)NC(C)C(c1cccs1)N1CCOCC1 (stereo not given)	CYP2C19 inhib 50.7
COc1cccc(NC(=O)CSc2nnc(C)s2)c1	none
CCOC(=O)c1c(C)[nH]c(NC(=O)N2CCOCC2)c1C	none
CCOC(=O)CSc1nnc(-c2ccco2)n1-c1ccccc1	none
CCOC(=O)Cc1csc(NC(NC(=O)OCC)(C(=O)OCC)C(F)(F)F)n1 (stereo not given)	none (no result: CYP2C19 act, CYP2C9 inh, CYP2C9 act, CYP2C19 inhib)
O=C(CN1CCc2ccccc2C1)c1cccs1	CYP2C19 inhib 92
CN(CCOc1ccc(Cl)cc1)c1ccc(S(=O)(=O)N2CCCCC2)cn1	Cav3 T inh -6.4
COc1ccc(OC)c(NC(=O)C23CCC(C)(C(=O)C2)C3(C)C)c1 (stereo not given)	CYP2C9 act 2.3
CN(C)S(=O)(=O)c1cccc(C(=O)OCC(=O)Nc2sccc2C(N)=O)c1	none (no result: CYP2C19 act, CYP2C9 inh, CYP2C9 act, CYP2C19 inhib)
COc1ccc(OC)c(N2C(=O)[C@@H]3C(c4ccccc4Cl)=NO[C@@H]3C2=O)c1	none
Cc1onc(-c2ccccc2)c1C(=O)Nc1nnc(COc2ccc(Cl)cc2)s1	CYP2C9 inh 98, CYP2C19 inhib 54 (no result: Cav3 T inh)
CNc1sc(C(=O)c2cccs2)c(N)c1-c1nc2ccccc2s1	CYP2C9 inh 67
COc1cc(NC(=O)c2ccc(CNc3c(N4CCOCC4)c(=O)c3=O)cc2)cc(OC)c1	none
COc1ccccc1C1CN(c2ccc(F)cc2F)N=C1c1cccs1 (stereo not given)	CYP2C9 inh 91, CYP2C19 inhib 70
Fc1ccccc1Cn1nnc2c(-n3ccnc3)ncnc21	CYP2C9 inh 91, CYP2C19 inhib 99
Cc1nonc1OCC(C)(COc1nonc1C)NC(=O)c1ccccc1	none (no result: CYP2C19 act, CYP2C9 inh, CYP2C9 act, CYP2C19 inhib)
O=C(Cc1ccc(Cl)c(Cl)c1)OCC(=O)c1ccc[nH]1	CYP2C9 inh 52, CYP2C19 inhib 91
COC(=O)CN1CCN(C(c2ccccc2)c2ccccc2)CC1	none
CC(=O)Oc1ccc(-c2cccc(C(=O)Oc3ccccc3)c2)cc1	none (no result: Cav3 T inh)
Cc1ccc(S(=O)(=O)Nc2ccccc2C(N)=O)cc1	CYP2C9 act 2.1
CS(=O)(=O)c1cccc(C(=O)NC(c2ccccc2)c2ccccc2)c1	CYP2C9 inh 97, CYP2C19 inhib 75 (no result: Cav3 T inh)
COc1ccc(F)cc1S(=O)(=O)N1CCCC(C)C1 (stereo not given)	CYP2C19 inhib 67
CCCc1cc(=O)[nH]c(/N=C(/NC(=O)c2ccccc2)Nc2ccc3c(c2)OCCO3)n1	none (no result: CYP2C19 act, CYP2C9 inh, CYP2C9 act, CYP2C19 inhib)
COc1ccc(OC)c(S(=O)(=O)N2CCC(C(=O)Nc3cc(C)ccc3C)CC2)c1	none
c1ccc(-c2nnc(-c3ccco3)o2)cc1	CYP2C19 inhib 50
CN1CCCCCC1=NC1=C(C#N)CCCC1	none
O=C(CCCn1c(=O)c2sccc2n(Cc2ccc(F)cc2)c1=O)NCc1ccco1	CYP2C9 inh 69, CYP2C19 inhib 80
Cc1cccc(OCCCC(=O)Nc2ccc(Br)cc2)c1	CYP2C19 inhib 59
CC1(C)CC(=O)c2cnc(N3CCc4ccccc4C3)nc2C1	none
COc1ccc(CNC(=O)c2ccc(NS(=O)(=O)c3c(C)noc3C)cc2)cc1	CYP2C9 inh 58
CSc1ccccc1NC(=O)Cn1c(-c2cscn2)nc2ccccc21	CYP2C9 inh 78, CYP2C19 inhib 98
Cc1nc2sc(C(c3ccccc3)N3CCN(C)CC3)c(O)n2n1 (stereo not given)	none (no result: CYP2C19 act, CYP2C9 inh, CYP2C9 act, CYP2C19 inhib)
NC(=O)[C@@H]1CCNc2c(I)cc([N+](=O)[O-])cc2C(=O)N[C@@H](CCC(=O)O)C(=O)N[C@@H](CO)C(=O)N1	none (no result: CYP2C19 act, CYP2C9 inh, CYP2C9 act, CYP2C19 inhib)
O=C(NC1CCCCCCC1)C1CCCN(S(=O)(=O)c2cnc[nH]2)C1 (stereo not given)	CYP2C9 inh 54.8, CYP2C19 inhib 87.1
COc1ccc(C[C@H]2CN3C(=NC[C@@H]3C(C)C)N2CCNC(=O)c2ccc(C)c(Br)c2)cc1	none (no result: CYP2C19 act, CYP2C9 inh, CYP2C9 act, CYP2C19 inhib)
Cc1cccc2c(=O)c(C(=O)NCCCN3CCOCC3)c[nH]c12	none (no result: CYP2C19 act, CYP2C9 inh, CYP2C9 act, CYP2C19 inhib)
O=C(N/N=C/c1ccc(OC2CSC2)cc1)c1ccccc1	none
Cc1cc(Nc2ccccc2)n(CCOC(=O)COc2ccccc2)n1	none
CC(SC1CCCC1)C(=O)NC(C)(C#N)C(C)C (stereo not given)	none
COC(=O)C1=C(C)NC2=C(C(=O)CC(C)(C)C2)C1c1ccsc1 (stereo not given)	none (no result: CYP2C19 act, CYP2C9 inh, CYP2C9 act, CYP2C19 inhib)
CCN(CC)C(=O)CSc1nnc(-c2ccc(F)cc2)n1N	none
COc1ccc(C(=O)Nc2ncc3c(n2)CC(c2ccco2)CC3=O)cc1 (stereo not given)	none
Cc1ccc(NC(=O)CS(=O)CC(=O)N(c2ccc(C)cc2)C(C)C(=O)NC2CCCCC2)cc1 (stereo not given)	Cav3 T inh -7.3 (no result: CYP2C19 act, CYP2C9 inh, CYP2C9 act, CYP2C19 inhib)
